# BoNT-F LC inh – blocks Botulinum neurotoxin F light chain protease; Multiplex microsphere protease cleavage assay, flow cytometry; inhibition, % at 10 µM; hit rate 0.22% among 360,000; AID 588497; in the data active = inhibition above about 35%, passing the limit was not always enough; inconclusive = no clear call, values can overlap the other calls; also: plate controls were buffer without enzyme for full effect and enzyme alone for no effect
# BoNT-A LC inh2 – inhibitors of Botulinum neurotoxin A light chain protease. multiplex microsphere protease substrate cleavage, flow cytometry. inhibition, % at 10 µM. hit rate 0.17% among 360,000; also: plate controls were buffer without enzyme for full effect and enzyme alone for no effect
# Anthrax LF inh2 – inhibitors of Bacillus anthracis lethal factor protease. AID 588501. multiplex microsphere protease cleavage assay, LF. hit rate 0.12% among 360,000. inhibition, % at 10 µM. P15917; also: plate controls were buffer without enzyme for full effect and enzyme alone for no effect
# Target sequence (P15917 whole entry, looked up): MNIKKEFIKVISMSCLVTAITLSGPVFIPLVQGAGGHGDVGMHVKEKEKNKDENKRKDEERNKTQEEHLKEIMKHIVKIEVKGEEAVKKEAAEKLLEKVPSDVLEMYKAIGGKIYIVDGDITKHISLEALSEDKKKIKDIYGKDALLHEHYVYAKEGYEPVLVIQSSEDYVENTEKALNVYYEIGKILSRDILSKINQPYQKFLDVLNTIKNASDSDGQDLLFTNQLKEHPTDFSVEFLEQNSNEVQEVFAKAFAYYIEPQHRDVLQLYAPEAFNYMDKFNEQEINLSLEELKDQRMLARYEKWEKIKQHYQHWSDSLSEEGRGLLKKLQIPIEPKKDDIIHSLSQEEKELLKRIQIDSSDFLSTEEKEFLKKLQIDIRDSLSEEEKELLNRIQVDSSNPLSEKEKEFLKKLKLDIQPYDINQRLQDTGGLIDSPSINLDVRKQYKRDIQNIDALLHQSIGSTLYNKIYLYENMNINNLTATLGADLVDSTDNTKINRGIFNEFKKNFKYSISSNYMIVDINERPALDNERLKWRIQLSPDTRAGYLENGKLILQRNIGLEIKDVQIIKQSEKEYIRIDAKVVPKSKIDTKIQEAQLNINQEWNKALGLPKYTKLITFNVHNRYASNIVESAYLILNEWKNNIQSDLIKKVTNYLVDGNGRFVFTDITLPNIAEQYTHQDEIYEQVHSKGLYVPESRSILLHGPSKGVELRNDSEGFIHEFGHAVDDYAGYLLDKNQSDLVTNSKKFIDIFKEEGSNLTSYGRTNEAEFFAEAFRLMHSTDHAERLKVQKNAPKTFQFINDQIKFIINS
# SSB-PriA inh – inhibitors of Klebsiella pneumoniae PriA binding to SSB C-terminal tail; inhibition, % at 33 µM; AID 1272365; hit rate 0.6% among 430,000; AlphaScreen SSBct-PriA binding, biotinylated peptide; in the data active = inhibition mostly above about 37%, no sharp cut-off; inactive = mostly below about 20%;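 also: plate controls were negative control peptide for no effect and reference peptide for full effect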
# Autofluor counter – counter-screen for toxin protease inhibitors: compound fluorescence. compound autofluorescence counterscreen, microsphere flow cytometry; active compounds read high. fluorescence intensity (concentration not given with the values). hit rate 3.1% among 360,000; in the data active = fluorescence intensity above about 16000; inconclusive = no clear call, values can overlap the other calls
# Starred values were filed as active, the others as inactive; i = inactive; u = inconclusive; x = no result shown. Rows were chosen to be rich in hits. Some 3.1% of all compounds tested hit in one or more screens of this group. Rule as the data show it, unless noted: active = inhibition above about 30%; inconclusive = no clear call, values can overlap the other calls; inactive = below that.
SMILES,BoNT-F LC inh,BoNT-A LC inh2,Anthrax LF inh2,SSB-PriA inh,Autofluor counter
CC(C)(C)c1cc(C(=S)N2CCN(CCO)CC2)cc(C(C)(C)C)c1O,0,1,-4,9,23211*
Cc1ccc(NC(=O)NCCn2ncccc2=O)cc1F,x,x,x,-5,x
COc1cccc(C2CC(c3ccccc3OC)n3ncnc3N2)c1 (stereo not given),5,0,-5,-5,5909
O=C(O)C=C1CCN(c2ncc(C(F)(F)F)cc2Cl)CC1,2,-1,-9,-8,6834
COc1cc(NC(=O)C(F)(F)F)cc(OC)c1,-5,-1,-3,-4,16433*
N#Cc1cnc2ccccc2c1Nc1ccc(Br)cc1,x,x,x,-16,x
O=C(CSc1nccc(=O)[nH]1)Nc1ccccc1Sc1ccccc1,-5,-2,3,-18,5044
O=C(CCN1C(=O)c2ccccc2C1=O)NCCC1=CCCCC1,8,8,-16,-14,20662*
N#Cc1nccnc1N1CCC(CNC(=O)C2c3ccccc3Oc3ccccc32)CC1,x,x,x,1,x
CCOC(=O)Cn1nnnc1CN(Cc1cccs1)Cc1cc2cc(C)cc(C)c2[nH]c1=O,-1,-1,4,-13,23938*
CNC(=O)CCCc1nc(-c2ccccc2Cl)no1,-10,-6,-5,-4,17469*
CCN(CCCn1c(SCC#N)nc2ccccc2c1=O)c1ccccc1,0,2,-16,9,19328*
Cc1ccc(/C=c2\sc3nc(-c4cccs4)nn3c2=O)o1,3,1,-4,x,20038*
CCc1ccc(NC(=O)c2noc3c2CCCCC3)cc1,-4,1,-2,3,10839
Cc1cc(NS(=O)(=O)c2ccc(NC(=O)c3oc4ccccc4c3C)cc2)no1,-1,0,3,-5,22342*
O=C(CSc1nc2ccccc2c(=O)n1-c1ccccc1)c1c[nH]c2ccccc12,1,0,-1,-15,2530
CN1CCN(S(=O)(=O)c2ccc(NC(=O)c3ccc(F)cc3Cl)cc2)CC1,47*,4,26,-14,3183
COc1cccc(NC(=O)N2CCN(C(=O)C(Cc3ccc(OC)c(OC)c3)NC(C)=O)CC2)c1 (stereo not given),13,u,-7,-1,18405*
FC(F)(F)c1nc2ccccc2nc1NN=Cc1ccccc1,x,x,x,60*,x
O=C(CSc1nnc(-c2ccccc2)n1-c1ccccc1)c1cccs1,-6,u,-1,-12,21163*
CN(C)c1nccc(CNC(=O)c2ccc(C(F)(F)F)cc2)n1,x,x,x,-4,x
COC(=O)c1ccc(C(=O)Nc2nnc(-c3cc(C)n(C)n3)o2)cc1,x,x,x,95*,x
COc1cc(OC)nc(NC2OC(=O)c3ccccc32)n1 (stereo not given),-5,-2,-5,-2,16622*
O=C(c1cc(-c2ccc3c(c2)OCO3)on1)N1CCOCC1,-2,u,-1,-8,23477*
CC(O)c1cccc(N=Cc2ccc3ccccc3c2O)c1 (stereo not given),u,6,42*,-4,3851
SMILES,BoNT-F LC inh,BoNT-A LC inh2,Anthrax LF inh2,SSB-PriA inh,Autofluor counter
Cc1cc(C(=O)NCc2cccs2)c(C)o1,-1,0,-3,2,19810*
O=C(O)c1ccc(-c2cccc(Cl)c2)o1,3,u,0,-9,23409*
CCCNc1nc(SC)nc2c1cnn2CCNC(=O)c1c(-c2ccccc2Cl)noc1C,x,x,x,62*,x
CCc1cccc(Nc2c([N+](=O)[O-])cc(C(=O)N3CC(=O)Nc4ccccc43)cc2[N+](=O)[O-])c1,-3,0,-2,48*,1971
COc1ccc(CCNS(=O)(=O)c2ccc3c(c2)CCCC3)cc1OC,7,2,10,-13,3461
CCOc1ccccc1N1CC(C(=O)NCCc2ccc(S(N)(=O)=O)cc2)CC1=O (stereo not given),-2,1,-2,-2,20308*
Clc1ccc(Cl)c(-c2ccc(/C=C/c3nc4ccccc4s3)o2)c1,x,x,x,1,x
COC(=O)CS[C@H]1CCN(S(=O)(=O)N(C)C)C1,x,x,x,-7,x
Cc1cc(N(C)C)nc(CNS(=O)(=O)Cc2ccccc2)n1,x,x,x,3,x
CC(=O)Nc1ccc(NC(=O)c2ccccc2N(C)S(C)(=O)=O)cc1,-9,-4,-2,-17,24126*
S=C(NC1Cc2ccccc2C1)N1CCc2ccccc21,x,x,x,-6,x
O=C(Nc1ccccc1)c1ccc2nc(-c3ccco3)c(-c3ccco3)nc2c1,24,u,19,32,19000*
CCCCN1C(=O)/C(=C2\SC(N3CCCCC3)=NC2=O)c2ccccc21,-3,u,-6,35,23186*
Cc1cc(C)c2nc(N(Cc3ccccn3)C(=O)c3ccc4ccccc4c3)sc2c1,x,x,x,-14,x
COc1ccc(-n2nc(C(=O)NCC(=O)N3CCN(c4ccccn4)CC3)c3ccccc3c2=O)cc1OC,-3,-1,-2,-6,3346
OC(COCc1ccccc1)COCc1ccccc1,-5,-1,1,-13,3037
COc1ccc(-n2nc(C(=O)NCc3ccco3)c3ccccc3c2=O)cc1,4,5,-1,-12,19127*
CCc1nnc(NC(=O)CCc2ccc(C)o2)s1,-5,0,-3,9,10756

# High-throughput results (PubChem)
